About 8,800 targets were measured; listed, in parts, are those with a hit and a random draw of the rest. About 0.5% of all pairs of compound and target were hits. A number with no mark means an inactive call.
Legend:
Assay in all cases: log2 fold change, soluble protein after heating vs DMSO (PISA); higher = thermal stabilisation; K562 lysate, 10 uM; active = over 0.2 and 3.5 SD of the protein, either way, in both replicates (recomputed)
erlotinib = compound: C#Cc1cccc(Nc2ncnc3cc(OCCOC)c(OCCOC)cc23)c1 [erlotinib]
How it was run: (§1)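 Quantification was by TMTpro 16plex LC-MS/MS with equalised channel sums, applied to the supernatant after 21,000xg for 90 min. Samples were crude K562 extract at 1 mg/mL protein in PBS pH 7.4 with 1 mM MgCl2, treated with 10 μM compound for 30 min, heated for 3 min across 48°C-58°C, pooled and brought to 0.5% NP-40 at 4°C. Values are log-two fold changes in thermal stability relative to solvent controls, from duplicates.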

[1] = compound: C/C(=N\NC(=O)C1=CC(=CC=C1)S(=O)(=O)N2CCOCC2)/C3=C(C=CC(=C3)Cl)O
How it was run: as §1

[2] = compound: C1=CC(=CC=C1C2=NC3=C(N2)C=C(C=C3)C(=O)N)OC4=CC=C(C=C4)Cl
How it was run: as §1

[3] = compound: C1=CC2=C(C=CC(=C2)/C=C\3/C(=O)NC(=NCC4=CC=CS4)S3)N=C1
How it was run: as §1

[4] = compound: C1=CC2=NC=CN=C2C=C1/C=C/3\C(=O)NC(=O)S3
How it was run: as §1

[5] = compound: C1=CC=C(C=C1)C2=NC(=C(N2)C3=CC=NC=C3)C4=CC(=C(C=C4)Cl)O
How it was run: as §1

[6] = compound: C1=CC=C2C(=C1)C3=NNC4=CC=CC(=C43)C2=O
How it was run: as §1

[7] = compound: C1CCN(C1)C(=O)NC2=CC=CC(=C2)NC3=NC=C(C(=N3)NCCC4=CN=CN4)Br
How it was run: as §1

[8] = compound: C1CN(CCC1(CC2=CC=C(C=C2)Cl)N)C3=NC=NC4=C3C=CN4
How it was run: as §1

IRAK-1-4 Inhibitor I = compound: C1COCCN1CCN2C3=CC=CC=C3N=C2NC(=O)C4=CC(=CC=C4)[N+](=O)[O-] [IRAK-1-4 Inhibitor I]
How it was run: as §1

UniProt Q8TCD1, sequence (Q8TCD1 whole entry, looked up): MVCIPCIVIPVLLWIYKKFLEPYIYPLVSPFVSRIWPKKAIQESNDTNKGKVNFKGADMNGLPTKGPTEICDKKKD
UniProt Q8WXE1, sequence (Q8WXE1 whole entry, looked up): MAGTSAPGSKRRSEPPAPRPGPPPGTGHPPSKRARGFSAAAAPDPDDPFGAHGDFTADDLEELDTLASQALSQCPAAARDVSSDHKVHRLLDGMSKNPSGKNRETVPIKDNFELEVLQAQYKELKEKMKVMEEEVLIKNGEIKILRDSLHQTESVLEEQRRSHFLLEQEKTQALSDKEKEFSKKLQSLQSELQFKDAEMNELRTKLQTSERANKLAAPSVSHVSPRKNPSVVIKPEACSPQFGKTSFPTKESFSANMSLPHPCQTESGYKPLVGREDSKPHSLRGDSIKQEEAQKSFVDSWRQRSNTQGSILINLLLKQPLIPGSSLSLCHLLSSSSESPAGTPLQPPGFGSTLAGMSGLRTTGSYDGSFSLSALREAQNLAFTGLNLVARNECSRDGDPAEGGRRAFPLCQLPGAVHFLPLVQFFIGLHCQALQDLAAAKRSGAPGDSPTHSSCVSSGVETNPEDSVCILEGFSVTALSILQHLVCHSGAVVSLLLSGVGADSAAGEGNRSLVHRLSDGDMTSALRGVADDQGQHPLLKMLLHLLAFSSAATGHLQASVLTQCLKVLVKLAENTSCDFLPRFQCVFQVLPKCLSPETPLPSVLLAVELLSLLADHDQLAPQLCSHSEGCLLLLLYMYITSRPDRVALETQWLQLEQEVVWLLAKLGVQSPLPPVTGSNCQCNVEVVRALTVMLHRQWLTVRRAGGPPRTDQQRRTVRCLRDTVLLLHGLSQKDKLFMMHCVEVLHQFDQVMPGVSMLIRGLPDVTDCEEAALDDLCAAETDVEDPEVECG
UniProt P98196, sequence (P98196 whole entry, looked up): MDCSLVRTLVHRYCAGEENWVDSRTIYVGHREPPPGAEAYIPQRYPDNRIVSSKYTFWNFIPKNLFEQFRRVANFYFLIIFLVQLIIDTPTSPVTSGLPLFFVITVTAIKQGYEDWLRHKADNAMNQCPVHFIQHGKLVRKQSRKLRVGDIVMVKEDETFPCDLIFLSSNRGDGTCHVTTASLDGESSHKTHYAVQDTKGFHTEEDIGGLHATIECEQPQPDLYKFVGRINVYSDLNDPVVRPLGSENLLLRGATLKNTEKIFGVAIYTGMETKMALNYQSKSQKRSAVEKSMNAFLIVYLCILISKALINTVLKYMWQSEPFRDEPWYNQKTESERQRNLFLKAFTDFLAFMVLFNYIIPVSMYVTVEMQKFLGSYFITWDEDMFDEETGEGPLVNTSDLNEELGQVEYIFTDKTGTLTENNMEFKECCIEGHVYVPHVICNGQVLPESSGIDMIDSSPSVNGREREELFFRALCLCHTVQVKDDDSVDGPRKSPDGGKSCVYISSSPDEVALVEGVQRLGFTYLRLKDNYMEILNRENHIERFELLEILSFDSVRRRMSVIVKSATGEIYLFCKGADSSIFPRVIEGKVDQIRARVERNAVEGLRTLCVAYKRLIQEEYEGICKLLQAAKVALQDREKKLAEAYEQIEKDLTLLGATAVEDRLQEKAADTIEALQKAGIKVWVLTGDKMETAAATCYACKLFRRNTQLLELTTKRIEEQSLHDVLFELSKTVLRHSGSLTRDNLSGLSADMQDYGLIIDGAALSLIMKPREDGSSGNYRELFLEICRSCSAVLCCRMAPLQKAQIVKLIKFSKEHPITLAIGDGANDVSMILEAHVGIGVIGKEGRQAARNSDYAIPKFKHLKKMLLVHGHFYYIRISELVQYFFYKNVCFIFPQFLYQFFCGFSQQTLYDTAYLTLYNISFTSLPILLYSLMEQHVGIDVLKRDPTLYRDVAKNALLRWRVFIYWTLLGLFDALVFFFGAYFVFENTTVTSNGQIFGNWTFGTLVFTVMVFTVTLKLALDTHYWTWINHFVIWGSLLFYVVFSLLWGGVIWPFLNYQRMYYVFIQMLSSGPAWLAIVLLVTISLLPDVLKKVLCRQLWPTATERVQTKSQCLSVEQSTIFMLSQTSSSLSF
UniProt Q8IWY9, sequence (Q8IWY9 whole entry, looked up): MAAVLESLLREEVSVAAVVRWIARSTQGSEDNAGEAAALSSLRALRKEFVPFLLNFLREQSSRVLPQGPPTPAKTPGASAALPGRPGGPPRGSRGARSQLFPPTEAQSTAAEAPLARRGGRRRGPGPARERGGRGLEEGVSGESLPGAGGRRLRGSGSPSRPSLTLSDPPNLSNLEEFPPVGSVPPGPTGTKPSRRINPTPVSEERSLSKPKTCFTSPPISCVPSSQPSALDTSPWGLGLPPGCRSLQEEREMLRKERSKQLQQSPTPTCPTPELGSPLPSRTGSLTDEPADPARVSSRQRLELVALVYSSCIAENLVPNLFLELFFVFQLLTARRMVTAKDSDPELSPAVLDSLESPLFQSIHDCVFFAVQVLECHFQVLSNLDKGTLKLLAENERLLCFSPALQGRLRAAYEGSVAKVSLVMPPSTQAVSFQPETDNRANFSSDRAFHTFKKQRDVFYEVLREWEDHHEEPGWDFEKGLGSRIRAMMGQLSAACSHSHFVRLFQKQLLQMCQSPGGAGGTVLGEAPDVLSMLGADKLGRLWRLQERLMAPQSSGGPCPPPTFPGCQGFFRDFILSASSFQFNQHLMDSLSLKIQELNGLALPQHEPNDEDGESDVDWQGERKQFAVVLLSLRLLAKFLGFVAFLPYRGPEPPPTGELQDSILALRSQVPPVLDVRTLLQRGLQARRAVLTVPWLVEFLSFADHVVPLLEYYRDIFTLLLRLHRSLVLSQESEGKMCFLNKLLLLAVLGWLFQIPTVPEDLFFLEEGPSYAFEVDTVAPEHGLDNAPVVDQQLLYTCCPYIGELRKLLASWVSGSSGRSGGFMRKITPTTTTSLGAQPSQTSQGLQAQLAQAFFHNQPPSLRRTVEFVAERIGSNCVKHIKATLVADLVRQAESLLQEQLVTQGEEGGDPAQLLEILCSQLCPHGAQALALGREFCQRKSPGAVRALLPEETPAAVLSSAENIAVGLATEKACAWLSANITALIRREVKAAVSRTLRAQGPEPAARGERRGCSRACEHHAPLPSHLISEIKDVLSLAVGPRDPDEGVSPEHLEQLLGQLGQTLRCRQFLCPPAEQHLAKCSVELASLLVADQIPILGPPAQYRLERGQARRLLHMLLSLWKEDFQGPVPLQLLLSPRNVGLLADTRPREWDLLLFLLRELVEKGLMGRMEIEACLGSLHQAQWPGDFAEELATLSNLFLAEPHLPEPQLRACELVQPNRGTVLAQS
UniProt O43303, sequence (O43303 whole entry, looked up): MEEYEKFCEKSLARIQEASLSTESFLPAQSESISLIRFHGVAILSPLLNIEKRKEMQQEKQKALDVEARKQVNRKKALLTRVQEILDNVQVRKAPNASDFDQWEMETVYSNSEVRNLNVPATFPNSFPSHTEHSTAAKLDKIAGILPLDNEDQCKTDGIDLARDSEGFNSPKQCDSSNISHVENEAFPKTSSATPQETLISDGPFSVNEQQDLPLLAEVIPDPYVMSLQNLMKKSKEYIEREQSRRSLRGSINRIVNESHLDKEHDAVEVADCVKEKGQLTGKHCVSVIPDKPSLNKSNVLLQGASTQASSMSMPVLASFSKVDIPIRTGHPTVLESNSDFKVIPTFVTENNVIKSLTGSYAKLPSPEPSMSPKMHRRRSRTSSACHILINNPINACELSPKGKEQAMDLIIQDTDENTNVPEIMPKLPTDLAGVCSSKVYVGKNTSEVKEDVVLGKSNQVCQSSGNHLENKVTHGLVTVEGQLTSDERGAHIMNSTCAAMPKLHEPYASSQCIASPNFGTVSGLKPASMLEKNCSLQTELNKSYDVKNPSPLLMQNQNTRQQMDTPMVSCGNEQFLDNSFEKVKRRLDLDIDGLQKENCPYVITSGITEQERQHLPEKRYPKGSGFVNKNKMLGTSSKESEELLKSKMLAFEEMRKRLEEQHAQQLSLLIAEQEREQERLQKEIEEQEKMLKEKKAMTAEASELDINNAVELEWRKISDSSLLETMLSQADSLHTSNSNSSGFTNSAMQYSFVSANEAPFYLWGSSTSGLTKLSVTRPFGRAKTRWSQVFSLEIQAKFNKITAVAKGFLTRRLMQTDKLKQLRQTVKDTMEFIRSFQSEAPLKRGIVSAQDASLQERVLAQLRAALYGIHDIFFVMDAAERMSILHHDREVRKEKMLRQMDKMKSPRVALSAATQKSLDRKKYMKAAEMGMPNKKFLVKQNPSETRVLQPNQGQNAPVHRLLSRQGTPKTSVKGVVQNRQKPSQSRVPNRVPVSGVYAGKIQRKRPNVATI
UniProt P46527, sequence (P46527 whole entry, looked up): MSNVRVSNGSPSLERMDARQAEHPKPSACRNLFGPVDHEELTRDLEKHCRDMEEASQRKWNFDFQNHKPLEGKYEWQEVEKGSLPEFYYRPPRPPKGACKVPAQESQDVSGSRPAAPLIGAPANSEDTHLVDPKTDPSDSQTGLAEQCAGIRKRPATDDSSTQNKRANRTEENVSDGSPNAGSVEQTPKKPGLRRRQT
UniProt Q96NL8, sequence (Q96NL8 whole entry, looked up): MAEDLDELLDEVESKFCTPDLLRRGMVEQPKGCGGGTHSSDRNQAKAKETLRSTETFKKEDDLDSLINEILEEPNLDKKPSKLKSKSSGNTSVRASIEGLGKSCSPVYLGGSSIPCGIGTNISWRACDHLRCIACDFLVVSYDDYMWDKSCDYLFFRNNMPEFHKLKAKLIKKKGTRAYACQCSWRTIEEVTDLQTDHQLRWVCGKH
UniProt Q9Y6H1, sequence (Q9Y6H1 whole entry, looked up): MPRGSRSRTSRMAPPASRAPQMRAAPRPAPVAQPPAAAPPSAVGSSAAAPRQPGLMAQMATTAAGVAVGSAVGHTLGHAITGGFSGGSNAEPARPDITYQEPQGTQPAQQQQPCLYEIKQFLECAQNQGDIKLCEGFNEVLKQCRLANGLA
UniProt Q8N5I9, sequence (Q8N5I9 whole entry, looked up): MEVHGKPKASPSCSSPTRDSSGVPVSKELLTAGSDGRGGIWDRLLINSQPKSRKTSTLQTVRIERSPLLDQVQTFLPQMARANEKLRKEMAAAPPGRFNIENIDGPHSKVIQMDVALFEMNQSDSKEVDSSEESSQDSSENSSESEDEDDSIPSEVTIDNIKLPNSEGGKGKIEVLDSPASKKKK

Target | log2 fold change (erlotinib) | log2 fold change [1] | log2 fold change [2] | log2 fold change [3] | log2 fold change [4] | log2 fold change [5] | log2 fold change [6] | log2 fold change [7] | log2 fold change [8] | log2 fold change (IRAK-1-4 Inhibitor I)
CBX5 (UniProt P45973) | -0.012 | 0.009 | 0.013 | -0.001 | 0.011 | 0.011 | 0.026 | -0.007 | 0.02 | 0.007
CDC7 (UniProt O00311) | -0.032 | 0.038 | 0.038 | -0.109 | -0.324 (active) | -0.006 | -0.027 | -0.003 | -0.096 | 0.032
ATP11A (UniProt P98196) | -0.003 | -0.067 | -0.033 | -0.011 | -0.022 | 0.016 | 0.102 | -0.005 | -0.015 | 0.087
CHAC2 (UniProt Q8WUX2) | 0.019 | 0.097 | 0.049 | 0.022 | -0.023 | 0.055 | -0.012 | 0.032 | 0.044 | -0.038
CHCHD2 (UniProt Q9Y6H1) | -0.068 | -0.03 | -0.086 | 0.033 | -0.024 | 0.027 | 0.092 | 0.009 | 0.057 | -0.005
CDC16 (UniProt Q13042) | -0.006 | -0.067 | -0.051 | 0.031 | -0.009 | 0.006 | 0.019 | 0.027 | -0.056 | -0.004
CDAN1 (UniProt Q8IWY9) | 0.006 | -0.01 | 0.048 | -0.025 | -0.012 | -0.04 | -0.063 | -0.001 | 0 | 0.003
AUH (UniProt Q13825) | 0.003 | -0.031 | 0.083 | -0.042 | 0.111 | 0.027 | -0.035 | 0.026 | -0.045 | -0.008
ATP9B (UniProt O43861) | 0.008 | -0.057 | 0.034 | 0.175 | -0.07 | 0.031 | 0.081 | 0.027 | -0.103 | -0.037
ATG4B (UniProt Q9Y4P1) | 0.012 | 0.002 | -0.022 | -0.024 | 0.028 | -0.019 | -0.007 | 0.008 | -0.004 | 0.019
CBX1 (UniProt P83916) | -0.012 | -0.158 | -0.012 | -0.006 | 0.03 | -0.017 | 0.017 | 0.008 | 0.03 | 0.029
CDKN1B (UniProt P46527) | -0.079 | -0.067 | 0.011 | 0.012 | 0.026 | -0.038 | 0.03 | 0.045 | 0.003 | -0.086
CCP110 (UniProt O43303) | 0.081 | -0.436 (active) | 0.046 | -0.022 | 0.03 | -0.088 | -0.047 | -0.051 | 0.051 | 0.075
C18orf32 (UniProt Q8TCD1) | 0.089 | 0.126 | 0.009 | -0.06 | -0.026 | 0.011 | 0.003 | -0.049 | -0.032 | -0.026
ATG10 (UniProt Q9H0Y0) | 0.062 | 0.043 | -0.011 | -0.012 | -0.01 | 0.035 | 0.086 | -0.004 | -0.004 | 0.022
BLM (UniProt P54132) | -0.034 | 0.061 | -0.042 | 0.011 | 0.032 | 0.079 | -0.059 | -0.026 | -0.01 | -0.02
CCNH (UniProt P51946) | 0.018 | -0.018 | 0.074 | -0.055 | -0.029 | 0 | -0.021 | -0.047 | 0.012 | -0.005
CCDC47 (UniProt Q96A33) | 0.02 | 0.003 | -0.071 | 0.009 | 0.022 | -0.03 | -0.093 | -0.007 | 0.024 | 0.003
CDK9 isoform 2 (UniProt P50750) | -0.055 | -0.054 | 0.195 | 0.019 | 0.02 | -0.01 | 0.019 | 0.102 | 0.005 | -0.002
CARD11 (UniProt Q9BXL7) | -0.03 | -0.051 | 0.016 | 0.061 | -0.168 | -0.048 | -0.022 | -0.042 | 0.013 | -0.01
ATP6V0A2 (UniProt Q9Y487) | 0.026 | 0.027 | 0.044 | -0.006 | 0.035 | 0.004 | -0.024 | -0.012 | 0 | 0.042
C12orf45 (UniProt Q8N5I9) | -0.038 | -0.113 | 0.027 | 0.009 | -0.037 | 0.009 | 0.009 | -0.018 | 0.009 | -0.002
CDK16 isoform 2 (UniProt Q00536) | -0.061 | 0.002 | 0.016 | 0 | -0.005 | -0.017 | 0.151 | 0.004 | -0.007 | 0.03
BPHL (UniProt Q86WA6) | -0.054 | -0.445 (active) | 0.033 | 0.089 | -0.135 | -0.071 | 0.118 | -0.063 | 0.082 | -0.033
CCDC51 (UniProt Q96ER9) | 0.03 | -0.08 | -0.047 | -0.024 | -0.005 | 0.067 | -0.07 | 0.005 | 0.029 | -0.041
CELF2 isoform 3 (UniProt O95319) | -0.111 | -0.041 | -0.041 | -0.004 | -0.024 | 0.007 | -0.012 | -0.053 | 0.041 | -0.029
ATRIP (UniProt Q8WXE1) | -0.009 | 0.032 | -0.023 | 0.227 | 0.046 | 0.064 | 0.266 | -0.059 | -0.057 | 0.015
CHD5 (UniProt Q8TDI0) | 0.008 | -0.004 | -0.031 | 0.056 | -0.035 | 0.043 | -0.072 | 0.058 | -0.003 | -0.016
C8orf37 (UniProt Q96NL8) | -0.006 | -0.174 | 0.029 | -0.064 | 0.005 | 0.001 | 0.037 | -0.067 | 0.007 | -0.047
CCNB1 (UniProt P14635) | -0.013 | 0.008 | 0.032 | -0.019 | 0.01 | 0.001 | -0.11 | -0.034 | 0.026 | 0.01

Reference: the supplement of paper PMC10849652
